Experimental data reported in the supplement of paper PMC7261846.
Structures can show the parent of a compound that is named as a salt. ± gives the uncertainty stated by the source.

System: Candida albicans SNY425 biofilm
Test: biofilm OD600 with compound plus antifungal (OD600 (absorbance)); higher = more biofilm remaining
[1] = assay detail: disruption of 24-h mature biofilm (compound + antifungal for a second 24 h)
[2] = assay detail: sustained inhibition (compound + antifungal during 90-min adherence and 24-h growth)

CC(NC(=O)C(Cc1ccccc1)NC(=O)OCc1ccccc1)C(=O)CF (centres undefined) + OC(Cn1cncn1)(Cn1cncn1)c1ccc(F)cc1F [fluconazole] (first compound 12.5 µM)
biofilm OD600 [1]: 0.287 ± 0.011
biofilm OD600 [2]: 0.119 ± 0.0049

CC(C)(C)NC(=O)[C@@H]1CN(Cc2cccnc2)CCN1C[C@@H](O)C[C@@H](Cc1ccccc1)C(=O)N[C@H]1c2ccccc2C[C@H]1O [indinavir] + C[C@@H]1[C@H](O)[C@@H](C)/C=C/C=C/C=C/C=C/C=C/C=C/C=C/[C@H](O[C@@H]2O[C@H](C)[C@@H](O)[C@H](N)[C@@H]2O)C[C@@H]2O[C@](O)(C[C@@H](O)C[C@@H](O)[C@H](O)CC[C@@H](O)C[C@@H](O)CC(=O)O[C@H]1C)C[C@H](O)[C@H]2C(=O)O [amphotericin B] (first compound 12.5 µM)
biofilm OD600 [1]: 0.283 ± 0.0099
biofilm OD600 [2]: 0.228 ± 0.0076

NCC1CCC(C(=O)N[C@@H](Cc2ccccc2)C(=O)Nc2ccc(CC(=O)O)cc2)CC1 (some centres undefined) + CC[C@H](C)C[C@H](C)CCCCCCCCC(=O)N[C@H]1C[C@@H](O)[C@@H](NCCN)NC(=O)[C@@H]2[C@@H](O)CCN2C(=O)[C@H]([C@H](O)CCN)NC(=O)[C@H]([C@H](O)[C@@H](O)c2ccc(O)cc2)NC(=O)[C@@H]2C[C@@H](O)CN2C(=O)[C@H]([C@@H](C)O)NC1=O [caspofungin] (first compound 12.5 µM)
biofilm OD600 [1]: 0.26 ± 0.0081
biofilm OD600 [2]: 0.191 ± 0.024

O=C[C@@H]1CCCN1C(=O)[C@@H]1CCCN1C(=O)OCc1ccccc1 [Z-Prolyl-prolinal] + OC(Cn1cncn1)(Cn1cncn1)c1ccc(F)cc1F [fluconazole] (first compound 12.5 µM)
biofilm OD600 [1]: 0.247 ± 0.013
biofilm OD600 [2]: 0.0978 ± 0.0091

CC1(C)C[C@@H]1C(=O)N/C(=C\CCCCSC[C@H](N)C(=O)O)C(=O)O [Cilastatin] + OC(Cn1cncn1)(Cn1cncn1)c1ccc(F)cc1F [fluconazole] (first compound 12.5 µM)
biofilm OD600 [1]: 0.271 ± 0.011
biofilm OD600 [2]: 0.162 ± 0.012

N=C(N)Nc1ccc(C(=O)Oc2ccc3cc(C(=N)N)ccc3c2)cc1 [Nafamostat mesylate] + OC(Cn1cncn1)(Cn1cncn1)c1ccc(F)cc1F [fluconazole] (first compound 12.5 µM)
biofilm OD600 [1]: 0.262 ± 0.011
biofilm OD600 [2]: 0.104 ± 0.0089

CC[C@H](C)[C@H](N)C(=O)N1CCSC1 [P32/98 hemifumarate salt] + C[C@@H]1[C@H](O)[C@@H](C)/C=C/C=C/C=C/C=C/C=C/C=C/C=C/[C@H](O[C@@H]2O[C@H](C)[C@@H](O)[C@H](N)[C@@H]2O)C[C@@H]2O[C@](O)(C[C@@H](O)C[C@@H](O)[C@H](O)CC[C@@H](O)C[C@@H](O)CC(=O)O[C@H]1C)C[C@H](O)[C@H]2C(=O)O [amphotericin B] (first compound 12.5 µM)
biofilm OD600 [1]: 0.259 ± 0.014
biofilm OD600 [2]: 0.181 ± 0.0051

CCCC[C@@H](C=O)NC(=O)[C@H](CC(C)C)NC(=O)OCc1ccccc1 [Calpeptin] + CC[C@H](C)C[C@H](C)CCCCCCCCC(=O)N[C@H]1C[C@@H](O)[C@@H](NCCN)NC(=O)[C@@H]2[C@@H](O)CCN2C(=O)[C@H]([C@H](O)CCN)NC(=O)[C@H]([C@H](O)[C@@H](O)c2ccc(O)cc2)NC(=O)[C@@H]2C[C@@H](O)CN2C(=O)[C@H]([C@@H](C)O)NC1=O [caspofungin] (first compound 12.5 µM)
biofilm OD600 [1]: 0.263 ± 0.0082
biofilm OD600 [2]: 0.174 ± 0.0085

CC(C)(C)NC(=O)[C@@H]1C[C@@H]2CCCC[C@@H]2CN1C[C@@H](O)[C@H](Cc1ccccc1)NC(=O)[C@H](CC(N)=O)NC(=O)c1ccc2ccccc2n1 [saquinavir] + CC[C@H](C)C[C@H](C)CCCCCCCCC(=O)N[C@H]1C[C@@H](O)[C@@H](NCCN)NC(=O)[C@@H]2[C@@H](O)CCN2C(=O)[C@H]([C@H](O)CCN)NC(=O)[C@H]([C@H](O)[C@@H](O)c2ccc(O)cc2)NC(=O)[C@@H]2C[C@@H](O)CN2C(=O)[C@H]([C@@H](C)O)NC1=O [caspofungin] (first compound 12.5 µM)
biofilm OD600 [1]: 0.148 ± 0.0056
biofilm OD600 [2]: 0.042 ± 0.0016

CCC[C@@]1(CCc2ccccc2)CC(O)=C([C@H](CC)c2cccc(NS(=O)(=O)c3ccc(C(F)(F)F)cn3)c2)C(=O)O1 [tipranavir] + CC[C@H](C)C[C@H](C)CCCCCCCCC(=O)N[C@H]1C[C@@H](O)[C@@H](NCCN)NC(=O)[C@@H]2[C@@H](O)CCN2C(=O)[C@H]([C@H](O)CCN)NC(=O)[C@H]([C@H](O)[C@@H](O)c2ccc(O)cc2)NC(=O)[C@@H]2C[C@@H](O)CN2C(=O)[C@H]([C@@H](C)O)NC1=O [caspofungin] (first compound 12.5 µM)
biofilm OD600 [1]: 0.268 ± 0.011
biofilm OD600 [2]: 0.192 ± 0.0071

C[C@H](NC(=O)[C@@H]1CCCN1C(=O)[C@@H]1CCCN1C(=O)[C@@H](O)[C@H](N)Cc1ccccc1)C(N)=O [Apstatin] + OC(Cn1cncn1)(Cn1cncn1)c1ccc(F)cc1F [fluconazole] (first compound 12.5 µM)
biofilm OD600 [1]: 0.287 ± 0.01
biofilm OD600 [2]: 0.118 ± 0.0072

CC(C)CN(C[C@@H](O)[C@H](Cc1ccccc1)NC(=O)O[C@H]1CCOC1)S(=O)(=O)c1ccc(N)cc1 [amprenavir] + C[C@@H]1[C@H](O)[C@@H](C)/C=C/C=C/C=C/C=C/C=C/C=C/C=C/[C@H](O[C@@H]2O[C@H](C)[C@@H](O)[C@H](N)[C@@H]2O)C[C@@H]2O[C@](O)(C[C@@H](O)C[C@@H](O)[C@H](O)CC[C@@H](O)C[C@@H](O)CC(=O)O[C@H]1C)C[C@H](O)[C@H]2C(=O)O [amphotericin B] (first compound 12.5 µM)
biofilm OD600 [1]: 0.283 ± 0.009
biofilm OD600 [2]: 0.232 ± 0.011

CC(C)C[C@H](NC(=O)N[C@H](C(=O)N[C@@H](CCC(N)=O)C(=O)N[C@@H](C)C=O)[C@@H]1CCNC(=N)N1)C(=O)O [Elastatinal] + OC(Cn1cncn1)(Cn1cncn1)c1ccc(F)cc1F [fluconazole] (first compound 12.5 µM)
biofilm OD600 [1]: 0.249 ± 0.0066
biofilm OD600 [2]: 0.16 ± 0.014

CC[C@H](C)[C@H](N)C(=O)N1CCSC1 [P32/98 hemifumarate salt] + CC[C@H](C)C[C@H](C)CCCCCCCCC(=O)N[C@H]1C[C@@H](O)[C@@H](NCCN)NC(=O)[C@@H]2[C@@H](O)CCN2C(=O)[C@H]([C@H](O)CCN)NC(=O)[C@H]([C@H](O)[C@@H](O)c2ccc(O)cc2)NC(=O)[C@@H]2C[C@@H](O)CN2C(=O)[C@H]([C@@H](C)O)NC1=O [caspofungin] (first compound 12.5 µM)
biofilm OD600 [1]: 0.254 ± 0.0085
biofilm OD600 [2]: 0.171 ± 0.0047

CC[C@H](C)[C@H](N)C(=O)N1CCSC1 [P32/98 hemifumarate salt] + OC(Cn1cncn1)(Cn1cncn1)c1ccc(F)cc1F [fluconazole] (first compound 12.5 µM)
biofilm OD600 [1]: 0.249 ± 0.0087
biofilm OD600 [2]: 0.128 ± 0.0045

CC(C)C[C@H](NP(=O)(O)O[C@@H]1O[C@@H](C)[C@H](O)[C@@H](O)[C@H]1O)C(=O)N[C@@H](Cc1c[nH]c2ccccc12)C(=O)O [Phosphoramidon] + OC(Cn1cncn1)(Cn1cncn1)c1ccc(F)cc1F [fluconazole] (first compound 12.5 µM)
biofilm OD600 [1]: 0.255 ± 0.0097
biofilm OD600 [2]: 0.156 ± 0.0037

CCC(C)[C@H](NS(=O)(=O)c1cccc2ccccc12)C(=O)N[C@H](C=O)Cc1c[nH]c2ccccc12 (some centres undefined) + C[C@@H]1[C@H](O)[C@@H](C)/C=C/C=C/C=C/C=C/C=C/C=C/C=C/[C@H](O[C@@H]2O[C@H](C)[C@@H](O)[C@H](N)[C@@H]2O)C[C@@H]2O[C@](O)(C[C@@H](O)C[C@@H](O)[C@H](O)CC[C@@H](O)C[C@@H](O)CC(=O)O[C@H]1C)C[C@H](O)[C@H]2C(=O)O [amphotericin B] (first compound 12.5 µM)
biofilm OD600 [1]: 0.27 ± 0.0099
biofilm OD600 [2]: 0.188 ± 0.0088

CC(C)CCNC(=O)[C@H](CC(C)C)NC(=O)[C@H]1O[C@@H]1C(=O)O + OC(Cn1cncn1)(Cn1cncn1)c1ccc(F)cc1F [fluconazole] (first compound 12.5 µM)
biofilm OD600 [1]: 0.25 ± 0.0093
biofilm OD600 [2]: 0.143 ± 0.008

CCC(C)[C@H](NS(=O)(=O)c1cccc2ccccc12)C(=O)N[C@H](C=O)Cc1c[nH]c2ccccc12 (some centres undefined) + CC[C@H](C)C[C@H](C)CCCCCCCCC(=O)N[C@H]1C[C@@H](O)[C@@H](NCCN)NC(=O)[C@@H]2[C@@H](O)CCN2C(=O)[C@H]([C@H](O)CCN)NC(=O)[C@H]([C@H](O)[C@@H](O)c2ccc(O)cc2)NC(=O)[C@@H]2C[C@@H](O)CN2C(=O)[C@H]([C@@H](C)O)NC1=O [caspofungin] (first compound 12.5 µM)
biofilm OD600 [1]: 0.253 ± 0.01
biofilm OD600 [2]: 0.18 ± 0.0089

CCN1C(=O)C=CC1=O [N-Ethylmaleimide] + OC(Cn1cncn1)(Cn1cncn1)c1ccc(F)cc1F [fluconazole] (first compound 4 µM)
biofilm OD600 [1]: 0.278 ± 0.0073
biofilm OD600 [2]: 0.113 ± 0.011

CC(C)(C)NC(=O)[C@@H]1C[C@@H]2CCCC[C@@H]2CN1C[C@@H](O)[C@H](Cc1ccccc1)NC(=O)[C@H](CC(N)=O)NC(=O)c1ccc2ccccc2n1 [saquinavir] + OC(Cn1cncn1)(Cn1cncn1)c1ccc(F)cc1F [fluconazole] (first compound 12.5 µM)
biofilm OD600 [1]: 0.255 ± 0.0074
biofilm OD600 [2]: 0.112 ± 0.009

CC(NC(=O)C(Cc1ccccc1)NC(=O)OCc1ccccc1)C(=O)CF (centres undefined) + CC[C@H](C)C[C@H](C)CCCCCCCCC(=O)N[C@H]1C[C@@H](O)[C@@H](NCCN)NC(=O)[C@@H]2[C@@H](O)CCN2C(=O)[C@H]([C@H](O)CCN)NC(=O)[C@H]([C@H](O)[C@@H](O)c2ccc(O)cc2)NC(=O)[C@@H]2C[C@@H](O)CN2C(=O)[C@H]([C@@H](C)O)NC1=O [caspofungin] (first compound 12.5 µM)
biofilm OD600 [1]: 0.3 ± 0.005
biofilm OD600 [2]: 0.185 ± 0.0046
